Screens from PubChem.
Hits are enriched below; roughly 13% of the tested compounds scored in any of these assays.
Cycloheximide cs: counter-screen hit for Shiga toxin inhibitors, cycloheximide | AID 2314 | cell reporter, cycloheximide protein synthesis inhibition counterscreen | 300,000 compounds, 12% hits | max response, %; in the data active = max response mostly above about 13%, no sharp cut-off; inactive = mostly below about 14%; note: read at 38.3 µM for the half of the compounds with a filed dose; 0% is about no effect
Shiga toxin inh: blocks Shiga toxin action in Vero cells | 290,000 compounds, 9.2% hits | Vero cells, Shiga toxin protein synthesis inhibition reporter | inhibition, % at 38.7 µM; in the data active = inhibition mostly above about 28%, no sharp cut-off; inactive = mostly below about 43%; note: 0% is about no effect
Marburg entry inh: inhibitors of Marburg virus binding or cell entry; AID 540276; Potency, µM (series often up to 37.8 µM), for the others: top-dose activity change, negative = inhibition, actives largely listed as inhibitors; 300,000 compounds, 1.8% hits; Marburg virus pseudotyped entry inhibition, cell reporter; calls by dose curve; tested in HEK293 cells; note: potency is the fitted concentration of half-maximal effect; % is set by controls: 0 for no effect and ±100 for the full control effect
HCV inhibitor: inhibitors of hepatitis C virus infection | Huh7.5.1 HCVcc-Cre infection, luciferase reporter, 44 h | Potency, µM (top dose mostly 41.8 µM), without a hit: at the top dose activity change, negative = inhibition, usual class: inhibitors | 340,000 compounds, 3.4% hits | AID 651820; active = well fitted inhibition curve with a large enough effect; inconclusive = small, poorly fitted or top-dose-only effect, or another doubt; inactive = no such curve, though single readings can be large or run the other way; note: potency is the fitted concentration of half-maximal effect; % is set by controls: 0 for no effect and ±100 for the full control effect
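A cell-based infection assay in which seeded cells (1,000 per well) receive test compound after 4 h, are inoculated with HCVcc-Cre at approximately 0.5 moi, and are incubated 44 h before luminescence detection.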
FMDV inh: antivirals against foot and mouth disease virus. 410,000 compounds, 1.2% hits. AID 1159524. FMDV antiviral cell-based qHTS. Potency, µM (doses to about 57.9 µM), for the others: top-dose activity change, negative = inhibition, usual class: inhibitors; calls by dose curve; tested in HEK293T cells; note: read-out not given here; potency is the fitted concentration of half-maximal effect; % is set by controls: 0 for no effect and ±100 for the full control effect; nearly all actives have a fitted effect of over 45% in size
LASV entry inh: blocks Lassa virus binding to or entry into cells; Potency, µM (highest dose often 37.9 µM), for inactives: top-dose activity change, negative = inhibition, actives largely listed as inhibitors; 300,000 compounds, 1.2% hits; AID 540256; Lassa virus pseudotype entry inhibition, cell reporter; calls by dose curve; tested in HEK293 cells; note: potency is the fitted concentration of half-maximal effect; % is set by controls: 0 for no effect and ±100 for the full control effect; nearly all actives have a fitted effect of over 50% in size
Active calls of the source: *; ? = inconclusive; · = not tested or not shown; [ ] = remark or other dose.

SMILES	Cycloheximide cs	Shiga toxin inh	Marburg entry inh	HCV inhibitor	FMDV inh	LASV entry inh
COc1cc(-c2nc(C(=O)NCC3CCCO3)cc3c2[nH]c2ccccc23)cc(OC)c1OC (stereo unspecified)	-2.9	1.9	·	3.55µM*	?	·
CCN1CCN(c2oc(COc3ccc(-c4ccccc4)cc3)nc2C#N)CC1	19.7*	1.8	-16.1%	?	?	-19.8%
Cc1cccc(C(=O)N[C@H](C(=O)Nc2nc3ccccc3[nH]2)C(C)C)c1	10.7	8.9	·	-23.6%	-25.2%	·
Cc1ccc(C(CNS(=O)(=O)c2ccc(Br)cc2)N2CCN(C)CC2)cc1 (stereo unspecified)	·	·	?	8.91µM*	-12.3%	-24.1%
CCOC(=O)c1c(NC(=O)CSc2nnc(-c3ccccc3C)n2C)sc(C(C)=O)c1C	-2.2	-5.4	7.1%	10µM*	?	-13.2%
Cc1cccc(N2C(=O)c3cccc4c(N(C)CCO)ccc(c34)C2=O)c1	9.5	-8.0	?	11.2µM*	?	-7.8%
CSc1ncc(C(=O)Nc2cccc(S(N)(=O)=O)c2)n1-c1ccccc1	-6.9	12.5	-18.0%[46.1 µM]	-6.2%	-6.4%	-0.6%
O=c1nc(-c2ccccc2)c2cc(Br)ccc2[nH]1	-2.1	-22.7	-9.3%[46.1 µM]	-7.9%	25.7%	-6.7%[46.1 µM]
CCOC(=O)c1cccc(NC(=O)CSc2nnc(-c3ccoc3C)n2CCOC)c1	9.2*	9.1	2.7%	?	-13.4%	1.7%
O=[N+]([O-])c1ccc(O)c(Nc2ncnc3ccccc23)c1	16.9*	35.4	4.3%	-21.1%	0.6%	9.7%
CC(C)c1nnc(NC(=O)CC(C)c2ccccc2)s1 (stereo unspecified)	13.1	18.2	-16.9%	5.3%	27.6%	-6.3%
Cc1ccc(C(=O)c2cc([N+](=O)[O-])ccc2N2CCOCC2)c(C)c1	-0.6	-20.4	?	12.5%	-22.1%	?
CC(O)(c1ccccc1)c1nc(-c2ccc3c(c2)OCO3)cs1 (stereo unspecified)	·	·	·	·	-4.5%	·
Cc1ccc2oc(C(=O)N(C)Cc3ccc(C)o3)c(C)c2c1	27.0*	52.2*	·	-19.1%	4.0%	·
COc1ccc(-c2nc(CS(=O)CC(=O)NCCC3=CCCCC3)c(C)o2)cc1 (stereo unspecified)	30.6*	81.5	·	-24.1%	0.0%	·
COC(=O)c1ccc(S(=O)(=O)N2CCCN(Cc3cccc(Br)c3F)CC2)n1C	0.5	-13.1	·	?	?	·
CCSc1oc(-c2ccc(F)cc2)nc1S(=O)(=O)c1ccc(C)cc1	·	·	-8.5%[46.1 µM]	·	-12.2%	-8.2%[46.1 µM]
CC(C)(C)OC(=O)[C@H](Cc1ccccc1)NC(=O)c1nc[nH]c1C(=O)N1CCN(c2ccccc2)CC1	-2.1	-3.1	·	10.8%	-10.9%	·
CC(=O)c1cccc(NC(=O)CSc2ncc(C(=O)Nc3ccccc3)c(=O)n2C)c1	·	·	18.0%	?	?	10.5%
COc1ccc(-c2csc(NC(=O)CC(C)C)n2)cc1	48.3*	83.7*	?	-25.7%	?	13µM*
CN=C1S/C(=C\c2ccc(Cl)cc2)C(=O)N1C	6.2	26.2	19.8%[46.1 µM]	11.2µM*	17.7%	25.8%
COC(=O)c1ccc(COC(=O)c2ccc(N(C)C)cc2)cc1	40.9*	65.3*	6.8%	-19.4%	·	-5.8%
COc1ccc(CCNC(=O)Cc2ccc(NC3=NC4CS(=O)(=O)CC4S3)cc2)c(OC)c1 (stereo unspecified)	1.0	-6.4	·	-0.9%	-8.9%	·
Cc1cccc(NC(=O)CCS(=O)(=O)c2ccccc2)n1	23.6	53.6*	18.9%[46.1 µM]	14.7%	37.2%	12.1%[46.1 µM]
Cc1ccc(CN2CCN(/N=C/c3ccccc3)CC2)cc1	-2.2	17.1	-24.6%[46.1 µM]	-14.3%	9.9%	?
SMILES	Cycloheximide cs	Shiga toxin inh	Marburg entry inh	HCV inhibitor	FMDV inh	LASV entry inh
Cc1noc(C)c1-c1ccc2ncnc(NCc3cccs3)c2c1	·	·	·	·	2.0%	·
O=C(CSc1ccc(F)cc1)Nc1ccc(N2CCOCC2)cc1	27.2*	30.2	·	-13.6%	24.8%	·
CCC(CC)C(=O)NCCCCc1ccccc1	-3.4	5.6	3.3%	-10.6%	-17.0%	-4.9%
CCCCCCSc1cccc(-c2nc3ccc(C)cn3c2NCc2ccccc2)c1	·	·	·	2.5%	?	·
CCCCn1c(N)c(N(CCOC)C(=O)C2CCN(S(=O)(=O)c3ccc(C)c(C)c3)CC2)c(=O)[nH]c1=O	·	·	9.0%	?	-15.1%	-3.8%
COc1cccc(-c2nc(=S)c3c(n2Cc2ccco2)CCCC3)c1	0.7	-2.8	-27.3%	?	-20.8%	?
Cc1ccc2oc(=O)c(/C=C(\O)c3cccs3)nc2c1	72.4*	77.1*	-0.5%[46.1 µM]	2.1%	-1.6%	12.0%
Cc1ccc(SCC(=O)Nc2ccc(N3CCOCC3)cc2)cc1	-0.7	-0.7	·	2.6%	5.1%	·
O=C1c2ccccc2C(=O)C1(CO)c1ccccc1	33.7*	105.5*	5.9%[46.1 µM]	-7.4%	35.2%	22.8%
Cc1c(C)c2ccc(OCC(=O)Nc3cccnc3)c(C)c2oc1=O	26.5*	31.9	·	?	4.7%	·
O=C(Nc1nc(-c2ccc(S(=O)(=O)N3CCCC3)cc2)cs1)C1COc2ccccc2O1 (stereo unspecified)	4.9	22.9	?	2.24µM*	?	?
O=[N+]([O-])c1c(Nc2ccccc2O)cc(Cl)c2nonc12	-10.0	1.2	?	11.2µM*	10µM*	?
CCN(CC)S(=O)(=O)c1ccc(N2CCCC2)c(NC(=O)c2ccccc2OC)c1	2.5	2.4	·	-23.0%	-14.0%	·
CC1CCN(C(=O)COc2ncnc3ccccc23)CC1	23.0	37.3*	14.2%[46.1 µM]	12.5%	36.2%	7.6%
CCN(CC)C(=O)/C=C/c1ccccc1	·	·	·	-6.8%	37.7%	·
CCOC(=O)c1oc2c(c1C)-c1nn(Cc3c(F)cccc3Cl)cc1CC2	·	·	7.8%[46.1 µM]	·	-8.8%	1.0%[46.1 µM]
COc1ccc(C(=O)Nc2cccc3c2CCCC3)c(OC)c1	·	·	5.1%[46.1 µM]	31.6µM*	29.6%	-0.7%
CCC(C(=O)Nc1nc(C)c(C)s1)c1ccccc1 (stereo unspecified)	-1.2	·	-17.0%	?	-25.1%	1.2%
CC(C)Oc1ccc(CSc2ncn[nH]2)cc1	32.4*	50.9*	?	-5.0%	17.6%	?
O=C(Nc1ccn(-c2ccccc2)n1)c1ccc(Cl)cc1	45.1*	106.2*	?	7.08µM*	-18.1%	-3.7%
COc1ccc(Oc2cc(C)c3ccccc3n2)cc1	34.1	69.1*	7.7%	?	21.3%	18.7%
COc1ccc(/C=N/Nc2nonc2N)cc1	22.8*	67.2	9.2%	7.4%	89.5%	0.2%
O=C(CNC(=S)N(Cc1ccccc1Cl)C1CCCC1)NCCN1CCOCC1	-1.8	18.5	24.1%[46.1 µM]	17.2%	5.6%	-1.1%
CC1(C)CN(c2ccc(F)cc2)C1=O	-6.4	-10.1	?	10.7%	-8.5%	-2.1%
O=C(NC1CCCCC1)Oc1cc2oc(=O)sc2cc1Cl	16.2*	33.9	-1.3%[46.1 µM]	-5.8%	25.1µM*	1.9%[46.1 µM]
SMILES	Cycloheximide cs	Shiga toxin inh	Marburg entry inh	HCV inhibitor	FMDV inh	LASV entry inh
O=C(CSc1n[nH]c(-c2cccnc2)n1)Nc1ccccc1[N+](=O)[O-]	-3.0	17.7	-9.5%[46.1 µM]	9.6%	5.5%	-2.4%[46.1 µM]
O=C(NCC1CCCO1)c1ccc(NC(=O)C2CCCCC2C(=O)O)cc1 (stereo unspecified)	-0.5	-13.3	1.4%	1.6%	0.5%	3.0%
CCCn1cc(SCC(=O)NCC2CCCO2)c2ccccc21 (stereo unspecified)	24.9*	42.4*	·	?	29.6%	·
Cc1ccc(NC(=O)C(=O)NCC(c2cccnc2)N2CCc3ccccc3C2)cc1 (stereo unspecified)	·	·	·	·	?	9.2%[46.1 µM]
COc1ccccc1CCn1cnc(C)c1CC(C)C	·	·	·	·	-22.2%	·
O=C(/C=C/c1ccccc1[N+](=O)[O-])OCC(=O)c1ccccc1	36.6*	79.3*	-0.9%	9.8%	55.1%	?
COCCCN=Cc1c(C)[nH]n(-c2ccc(Br)c(C)c2)c1=O	49.4*	37.8*	?	?	-50.9%	11.2µM*
